nsP2pro inh – inhibitors of chikungunya virus nsP2 protease; Q8JUX6; FRET peptide cleavage, nsP2pro, fluorescence 1 h; Potency, µM (top dose mostly 24.9 µM), inactives show at the top dose activity change, negative = inhibition, actives largely listed as inhibitors; 31,000 compounds, 1.1% hits; note: nearly all actives have a fitted effect of over 60% in size
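Purified recombinant nsP2pro (150 nM final) in 10 mM Tris-HCl pH 8.0 with 0.01% Tween 20 was preincubated 15 min at room temperature with compound (7 concentrations, up to 25 uM). FRET peptide 2 substrate (2.5 uM final) was then added; fluorescence was read after 1 h.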
CHIKV nsP2 cell – secondary cell-based test for CHIKV nsP2 protease inhibitors. cell-based CHIKV nsP2 protease reporter assay. Potency, µM (doses to about 51.1 µM), without a hit: top-dose activity change, negative = inhibition, actives largely listed as inhibitors. shares compounds with nsP2pro inh. AID 1964100. 450 compounds, 10% hits; note: nearly all actives have a fitted effect of over 70% in size
CHIKV NSP2 FL – inhibits full-length CHIKV NSP2 enzyme. Potency, µM (top dose mostly 50.7 µM), for the others: top-dose activity change, negative = inhibition, hits mostly inhibitors. shares compounds with nsP2pro inh. 410 compounds, 39% hits. Full-length CHIKV NSP2 protease enzymatic counterscreen. AID 1964101; note: nearly all actives have a fitted effect of over 65% in size
Furin counter – inhibits human furin in a CHIKV nsP2 protease selectivity counterscreen; shares compounds with nsP2pro inh; Recombinant human furin enzymatic counterscreen, fluorogenic substrate; Potency, µM (top dose mostly 50.6 µM), for inactives: top-dose activity change, negative = inhibition, actives largely listed as inhibitors; 410 compounds, 6% hits; AID 1964102
NS23 peptide cs – nsP2pro inhibition on native NS2/3 peptide substrate; shares compounds with nsP2pro inh; Purified CHIKV nsP2 protease, endogenous NS2/3 peptide cleavage; Potency, µM (highest dose often 51 µM), for the others: at the top dose activity change, negative = inhibition, most hits filed as inhibitors; 410 compounds, 34% hits; note: nearly all actives have a fitted effect of over 55% in size
Papain cs – papain protease inhibition, counterscreen for nsP2pro inhibitors; shares compounds with nsP2pro inh; purified papain protease activity, enzymatic inhibition; Potency, µM (highest dose often 51 µM), for the others: top-dose activity change, negative = inhibition, actives largely listed as inhibitors; 410 compounds, 5% hits
nsP2pro conf qHTS – confirmation of CHIKV nsP2 protease inhibitors; shares compounds with nsP2pro inh; CHIKV nsP2 protease enzymatic activity, qHTS; Potency, µM (titrated, usually from 25.5 µM), for inactives: top-dose activity change, negative = inhibition, usual class: inhibitors; 410 compounds, 43% hits; AID 1964105; note: nearly all actives have a fitted effect of over 75% in size
HCV NS3 4A cs – HCV NS3/4A protease inhibition, counterscreen; shares compounds with nsP2pro inh; HCV NS3/4A protease biochemical counterscreen; Potency, µM (highest dose often 50.9 µM), usual class: inhibitors; 410 compounds, 20% hits; AID 1964106; note: nearly all actives have a fitted effect of over 55% in size
* = called active by the depositor; i = inactive; ? = inconclusive; . = no result shown; ! = not confirmed by another sample; [ ] = another dose, or the depositor's remark. Shown is part of a subset that was picked to be rich in hits. Calls come from the whole dose curve. % is set by controls: 0 for no effect and ±100 for the full control effect; potency is the fitted concentration of half-maximal effect.

SMILES	nsP2pro inh	others
CCCCCCCCCCC(=O)O[C@H]1CC[C@H]2[C@@H]3CCC4=CC(=O)CC[C@]4(C)[C@H]3CC[C@]12C	6%
CCN1CCN(c2ncc3c(n2)CCN(Cc2ccc(OC(C)C)cc2)C3)CC1	-12%
O=C(Nc1ccc(F)c(F)c1)Nc1nnc(-c2ccncc2)s1	-4%
CC(O)(C#Cc1ccc2c(c1)N(c1nc(N)ncc1Cl)CC2)c1nccs1 (configuration not stated)	5µM*!	CHIKV nsP2 cell=2.1µM*;CHIKV NSP2 FL=7.3µM*;Furin counter=?;NS23 peptide cs=15µM*;Papain cs=-22%;nsP2pro conf qHTS=2.2µM*;HCV NS3 4A cs=?
CC(C)CCNC(=O)C1CCCN(C2CCN(CCc3ccccc3)CC2)C1 (configuration not stated)	4%
COc1cc(N)cn[n+]1-c1ccccc1	-6%
CCSc1ncc(Cl)c(C(=O)N(Cc2ccccc2)Cc2ccco2)n1	-17%
Cc1c(C(=O)OC[C@H]2CCCO2)[nH]c2c1C(=O)CC(c1ccco1)C2 (some centres not stated)	-3%
CCOC(=O)Nc1cc(-c2ccc(C)c(NS(C)(=O)=O)c2)nn2c(C)nnc12	2%
Fc1cccc(CN2CCO[C@@H](COc3ccccn3)[C@@H]2c2ccccc2)c1	3%
CCOc1cc(C(CS(C)(=O)=O)N2C(=O)c3cccc(NC(C)=O)c3C2=O)ccc1OC (configuration not stated)	-16%
CC(=O)O[C@@]1(C)C[C@@H](O)[C@]2(O)C=CO[C@@H](O[C@@H]3O[C@H](CO)[C@@H](O)[C@H](O)[C@H]3O)[C@@H]21	-4%[10 µM]
C=C1CC[C@@]2(OC1)O[C@H]1CC3C4CC=C5C[C@@H](O[C@@H]6O[C@@H](C)[C@H](O)[C@@H](O)[C@H]6O)C[C@@H](O[C@@H]6O[C@H](C)[C@H](O)[C@H](O)[C@H]6O[C@@H]6O[C@@H](C)[C@H](O)[C@@H](O)[C@H]6O)[C@]5(C)C4CC[C@]3(C)[C@H]1[C@@H]2C (some centres not stated)	0%[5.1 µM]
O=[N+]([O-])c1ccc(S(=O)(=O)N2CCN(c3ccnc4cc(Cl)ccc34)CC2)c([N+](=O)[O-])c1	?	CHIKV nsP2 cell=5.6µM*;CHIKV NSP2 FL=?;Furin counter=-10%;NS23 peptide cs=4.1µM*;Papain cs=-17%;nsP2pro conf qHTS=?;HCV NS3 4A cs=i
CCOC(=O)c1ccc(NC2SC(=O)N(Cc3cccc(C(=O)O)c3)C2=O)cc1 (configuration not stated)	7.9µM*	CHIKV nsP2 cell=-6%
CC(C)Sc1ncc(Cl)c(C(=O)Nc2ccc(S(=O)(=O)N(C)c3ccccc3)cc2)n1	-17%
C=CCSc1nnc(-c2cccc3ccccc23)o1	2%
CC1CCCCN1S(=O)(=O)c1ccc(N2CCCC2=O)cc1 (configuration not stated)	-13%
CC(C)n1nc(C#Cc2ccccc2)c2c(N)ncnc21	4.4µM*	CHIKV nsP2 cell=87%;CHIKV NSP2 FL=?;Furin counter=?;NS23 peptide cs=?;Papain cs=39%;nsP2pro conf qHTS=8µM*;HCV NS3 4A cs=?
COc1ccccc1C(=O)Nc1nc(-c2ccccc2)cs1	-6%
Cc1cnc(C2CCOCC2)n1C1CCNCC1	i
Cc1ccnc(NC(=S)N2CC[C@@H](Nc3cccc(C(F)(F)F)c3)C2)c1	4%
CCCNC(=O)[C@@H]1Cc2cn(Cc3nccn3C)c3cccc(c23)[C@H](CC(C)C)N1	-23%[39.2 µM]
CN(C(=O)Nc1ccc2ccccc2c1)c1nnc(-c2ccncc2)s1	3%
CCC=CCC=CCC=CCCCCCCCC(=O)O	-30%
OC[C@H]1O[C@@H](OCCc2ccc(O)cc2)[C@H](O)[C@@H](O)[C@@H]1O	37%
O=C(NCc1nnc2n1C(C(=O)N1CCCC1)CC2)Nc1cccnc1 (configuration not stated)	-20%
OC[C@H]1O[C@@H](OCc2ccccc2)[C@H](O[C@@H]2OC[C@@H](O)[C@H](O)[C@H]2O)[C@@H](O)[C@@H]1O	2%[10 µM]
O=C(Nc1ccc(N2CCOCC2)c(F)c1)Nc1nnc(-c2ccncc2)s1	i
O=C(Cc1ccccc1)Nc1sc2c(c1C(=O)Nc1ccc(Cl)cc1)CCCC2	?	CHIKV nsP2 cell=?;CHIKV NSP2 FL=-21%;Furin counter=-4%;NS23 peptide cs=6.5µM*;Papain cs=-5%;nsP2pro conf qHTS=4µM*;HCV NS3 4A cs=i

Source: PubChem (National Center for Advancing Translational Sciences (NCATS))
